Assay results from PubChem BioAssay AID1159580 (chemical genetic matrix, 2015).
Several values for one entry are separate records, joined by “and”; a condition that tells them apart may be missing. Equal values may be shown once. The campaign covered roughly 5,500 compounds. About 2,000 (36%) were called active. Not shown: some 18% with an inconclusive outcome. Rule as the data show it: active = normalized growth mostly below about 0.91 (no sharp cut-off); inconclusive = no clear call, values can overlap the other calls; inactive = mostly above about 0.92. The list shows a part of the results.

Experiment: chemical genetic growth profiling, strain panel (AID 1159580);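 also: tested at 20 µM; growth read once vehicle control cultures reached saturation at 30 °C; 1 = growth at the plate median or of vehicle wells; lower values mean less growth of the strain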
Conditions: S. cerevisiae deletion strains, growth OD

Measured: normalized growth

CO[C@H]1C[C@H](O[C@H]2[C@H](C)[C@@H](OC3O[C@H](C)C[C@H](N(C)C)[C@H]3OC(C)=O)[C@@H](C)C[C@]3(CO3)C(=O)[C@H](C)[C@@H](OC(C)=O)[C@@H](C)[C@@H](C)OC(=O)[C@@H]2C)O[C@@H](C)[C@@H]1OC(C)=O (some centres undefined)
inactive: locus YAL021C, strain ccr4, stronger effect = lower value 0.998 | locus YAL026C, strain drs2, stronger effect = lower value 1.01 | locus YAL030W, strain snc1, stronger effect = lower value 0.989 | locus YBL061C, strain skt5, stronger effect = lower value 1 | locus YBR009C, strain hhf1, stronger effect = lower value 0.997 | locus YBR021W, strain FUR4, stronger effect = lower value 0.996 | locus YBR023C, strain chs3, stronger effect = lower value 0.996 | locus YBR171W, strain sec66, stronger effect = lower value 1.01 | locus YBR229C, strain ROT2, stronger effect = lower value 1.01 | locus YBR231C, strain swc5, stronger effect = lower value 0.996 | locus YBR279W, strain paf1, stronger effect = lower value 1 | locus YCL011C, strain gbp2, stronger effect = lower value 1.01 | locus YCL016C, strain dcc1, stronger effect = lower value 1 | locus YCL029C, strain bik1, stronger effect = lower value 0.997 | locus YCL061C, strain MRC1, stronger effect = lower value 0.992 | locus YCL069W, strain vba3, stronger effect = lower value 0.994 | locus YCR088W, strain abp1, stronger effect = lower value 0.994 | locus YDL005C, strain med2, stronger effect = lower value 0.985 | locus YDL035C, strain GPR1, stronger effect = lower value 1.01 | locus YDL040C, strain nat1, stronger effect = lower value 0.998 | locus YDL074C, strain BRE1, stronger effect = lower value 1 | locus YDL101C, strain DUN1, stronger effect = lower value 1.01 | locus YDL134C, strain PPH21, stronger effect = lower value 1 | locus YDL185W, strain tfp1, stronger effect = lower value 0.981 | locus YDL192W, strain arf1, stronger effect = lower value 0.989 | locus YDR001C, strain nth1, stronger effect = lower value 0.992 | locus YDR069C, strain doa4, stronger effect = lower value 0.998 | locus YDR101C, strain arx1, stronger effect = lower value 1.01 | locus YDR137W, strain rgp1, stronger effect = lower value 1 | locus YDR159W, strain sac3, stronger effect = lower value 0.997 | locus YDR162C, strain NBP2, stronger effect = lower value 1 | locus YDR195W, strain ref2 1 | locus YDR297W, strain sur2, stronger effect = lower value 0.991 | locus YDR318W, strain mcm21, stronger effect = lower value 0.993 | locus YDR334W, strain swr1, stronger effect = lower value 1 | locus YDR335W, strain msn5, stronger effect = lower value 0.998 | locus YDR388W, stronger effect = lower value 0.979 | locus YDR392W, strain spt3, stronger effect = lower value 0.996 | locus YDR502C, strain sam2, stronger effect = lower value 0.977 | locus YEL003W, strain gim4, stronger effect = lower value 1 | locus YEL037C, strain rad23, stronger effect = lower value 0.998 | locus YEL061C, strain CIN8 (second series), stronger effect = lower value 1 | locus YEL061C, strain CIN8, stronger effect = lower value 1.01 | locus YER015W, strain faa2, stronger effect = lower value 0.998 | locus YER016W, strain bim1, stronger effect = lower value 0.997 | locus YER110C, stronger effect = lower value 0.988 | locus YER111C, strain swi4, stronger effect = lower value 1.01 | locus YER155C, strain BEM2 (second series), stronger effect = lower value 0.994 | locus YER155C, strain BEM2, stronger effect = lower value 1.01 | locus YER167W, strain BCK2, stronger effect = lower value 1 | locus YFR010W, strain ubp6, stronger effect = lower value 1.01 | locus YGL078C, strain dbp3, stronger effect = lower value 0.984 | locus YGL086W, strain mad1, stronger effect = lower value 1 | locus YGL167C, strain pmr1, stronger effect = lower value 0.996 | locus YGL173C, strain kem1, stronger effect = lower value 1.01 | locus YGL227W, strain vid30, stronger effect = lower value 1.02 | locus YGL240W, strain doc1, stronger effect = lower value 1.01 | locus YGL248W, strain PDE1, stronger effect = lower value 1.01 | locus YGL253W, strain hxk2, stronger effect = lower value 0.991 | locus YGR078C, strain PAC10, stronger effect = lower value 1.01 | locus YGR135W, strain pre9, stronger effect = lower value 0.986 | locus YGR252W, strain gcn5, stronger effect = lower value 0.933 | locus YHR013C, strain ard1, stronger effect = lower value 0.986 | locus YHR027C, strain rpn1, stronger effect = lower value 0.995 | locus YHR030C, strain SLT2, stronger effect = lower value 1.01 and 0.973 | locus YHR079C, strain IRE1 (second series), stronger effect = lower value 0.992 | locus YHR079C, strain IRE1, stronger effect = lower value 0.987 | locus YHR094C, strain hxt1, stronger effect = lower value 0.988 | locus YHR129C, strain ARP1, stronger effect = lower value 1.01 | locus YHR142W, strain chs7, stronger effect = lower value 1.01 | locus YHR200W, strain rpn10, stronger effect = lower value 0.992 | locus YIL066C, strain RNR3, stronger effect = lower value 1.01 | locus YIL073C, strain SPO22, stronger effect = lower value 1 | locus YIL125W, strain kgd1, stronger effect = lower value 0.988 | locus YIR030C, strain dcg1, stronger effect = lower value 1 | locus YJL092W, strain hpr5, stronger effect = lower value 1 | locus YJL095W, strain BCK1 (second series), stronger effect = lower value 0.99 | locus YJL095W, strain BCK1, stronger effect = lower value 1.01 and 0.973 | locus YJL115W, strain asf1, stronger effect = lower value 1.02 | locus YJL129C, strain trk1, stronger effect = lower value 0.979 | locus YJL134W, strain LCB3, stronger effect = lower value 1 | locus YJL154C, strain vps35, stronger effect = lower value 0.987 | locus YJL164C, strain tpk1, stronger effect = lower value 1 | locus YJL166W, strain qcr8, stronger effect = lower value 1 | locus YJL168C, strain set2, stronger effect = lower value 0.994 | locus YJL187C, strain SWE1 (second series), stronger effect = lower value 1.01 | locus YJL187C, strain SWE1, stronger effect = lower value 1 | locus YJR043C, strain POL32, stronger effect = lower value 0.986 | locus YJR066W, strain TOR1, stronger effect = lower value 0.955
